MITF primary – MITF inhibitors, primary screen, biochemical, AlphaScreen, human | Microphthalmia-associated transcription factor (Homo sapiens), O75030 | AlphaScreen MITF homodimerization, bead proximity signal | inhibition, % at 2.6 µM | 650,000 compounds, 0.91% hits; in the data active means inhibition above about 50%
TEAD-YAP block – TEAD-YAP interaction inhibition, primary screen, TEAD-YAP interaction inhibitor project, luminescence, HEK-TIYL cells; TEAD-Gal4/YAP UAS-luciferase luminescence; inhibition, % at 9.12 µM; 640,000 compounds, 1.4% hits; AID 1259422, 2018; in the data active means inhibition above about 32%
FBW7 act – FBW7 E3 ligase activators, primary screen, biochemical, AlphaScreen, human | 650,000 compounds, 0.13% hits | AlphaScreen FBW7–phospho-cyclin E peptide binding, activator screen | AID 1259310, 2017 | normalized activity (activation), % at 26.1 µM; in the data active means normalized activity above about 1.9%;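 further: purified mutant Fbw7 with reduced substrate affinity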
GPR151 activ – activators of human GPR151, primary screen, cell-based, PathHunter beta-arrestin, luminescence; G-protein coupled receptor 151 (Homo sapiens), Q8TDV0; PathHunter beta-arrestin GPR151 cells; activation, % at 11.2 µM; 650,000 compounds, 1% hits; AID 1508602, 2020; in the data active means activation above about 4.9%
Target sequence (Q8TDV0 whole entry, looked up): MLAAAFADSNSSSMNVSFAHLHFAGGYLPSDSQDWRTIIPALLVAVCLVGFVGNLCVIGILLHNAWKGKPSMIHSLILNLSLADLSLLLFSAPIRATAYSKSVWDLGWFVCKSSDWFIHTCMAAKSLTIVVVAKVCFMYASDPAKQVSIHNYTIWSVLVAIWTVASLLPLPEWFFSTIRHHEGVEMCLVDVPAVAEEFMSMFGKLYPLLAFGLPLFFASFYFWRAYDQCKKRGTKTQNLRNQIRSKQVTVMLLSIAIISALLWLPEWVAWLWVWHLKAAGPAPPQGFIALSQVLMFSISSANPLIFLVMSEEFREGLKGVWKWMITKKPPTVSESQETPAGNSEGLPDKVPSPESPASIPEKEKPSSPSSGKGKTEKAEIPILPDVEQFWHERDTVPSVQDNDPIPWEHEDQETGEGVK
GPR151 conf act – GPR151 activators, triplicate retest, confirmation, cell-based, PathHunter beta-arrestin, luminescence; shares compounds with GPR151 activ; GPR151 PathHunter beta-arrestin cells, 90 min; % of EA-reagent control over plate median; 6,700 tested, under 10 active; AID 1508609, 2020; activation, % at 11.2 µM;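 active means mean percent activation across replicates above the confirmation screen cutoff of 4.91%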
GPR119 counter – GPR119 activators in beta-arrestin cells, counter-screen for GPR151 activator project, cell-based, PathHunter beta-arrestin, luminescence, triplicate | shares compounds with GPR151 activ | 90 min; 0 = compound-well median, 100 = enzyme-acceptor control | AID 1508611, 2020 | activation, % at 11.2 µM | 6,700 compounds, 0.3% hits;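 active means mean percent activation in the counterscreen above 29.09%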;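 further: counterscreen on off-target GPR119 to flag nonselective hits from the GPR151 activator screen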
Hits are given with their value; . = inactive; / = no result given. Hits are enriched below; roughly 3.5% of the tested compounds scored in any of these assays.

SMILES | MITF primary | TEAD-YAP block | FBW7 act | GPR151 activ | GPR151 conf act | GPR119 counter
Cc1ccc(S(=O)(=O)C(CNS(=O)(=O)c2ccccc2)c2cccs2)cc1 (centres undefined) | . | . | . | . | / | /
Cc1csc(NC(=O)C2CCC(C)(C(=O)O)C2(C)C)n1 (centres undefined) | . | . | . | 7.3 | . | .
O=c1nc2s/c(=C\c3ccc(-c4ccc(F)cc4F)o3)c(=O)n2c2sc3c(c12)CCCC3 | . | . | . | 5.0 | . | .
O=[N+]([O-])c1ccccc1CNc1ccc(F)c(Cl)c1 | . | . | . | 5.9 | . | .
COCCCNC(=O)COc1ccc(C)c(C)c1 | . | . | . | 10 | . | .
CC(C)(C)NC(=O)NC(=O)COC(=O)Cc1ccc(Cl)c(Cl)c1 | . | . | . | 7.2 | . | .
COc1ccc(-c2cc(=O)c3c(O)cc(O)cc3o2)cc1O | . | . | . | . | / | /
COc1cc(NC(=O)Nc2nnc(N3CCCCC3)s2)cc(OC)c1 | . | . | . | 5.3 | . | .
CCC(C)NCCOc1ccc(C)cc1Cl (centres undefined) | . | . | . | . | / | /
COc1ccc(NC(=O)c2sc3[nH]c(=O)c(C(=O)O)cc3c2N)c(OC)c1 | . | . | . | . | / | /
COc1ccc(CN2CCCCCC2)cc1 | . | . | . | . | / | /
CCC(C)C(=O)N1CCC(n2nccc2NC(=O)Nc2cccc(F)c2)CC1 (centres undefined) | . | . | . | 6.6 | . | .
CCCNc1cc(-c2csc3ccccc23)nc(N)n1 | . | . | . | . | / | /
CCN(C1CCCCC1)S(=O)(=O)c1ccc(C(=O)Nc2ccccc2Cl)cc1 | . | . | . | . | / | /
Cc1ccc(NC(=O)CCNS(=O)(=O)c2ccc3nc(-c4ccccc4)[nH]c3c2)cc1 | . | . | . | . | / | /
c1cncc(-c2noc(CCC3CCCC3)n2)c1 | . | . | . | 7.7 | . | .
Cc1cc(C)cc(NS(=O)(=O)c2cc(C(N)=O)ccc2C)c1 | . | . | . | 13 | . | .
c1ccc(Nc2nc(Nc3ccc(N4CCOCC4)cc3)c3[nH]cnc3n2)nc1 | . | . | . | . | / | /
O=C(CCc1nnc(-c2ccsc2)o1)N1CCCCC1CCc1ccccn1 (centres undefined) | . | . | . | 6.5 | . | .
COc1cc(NC(=O)c2cccc(-c3cccc(C(C)=O)c3)c2)cc(OC)c1OC | . | . | . | . | / | /
O=C(O)c1ccccc1Nc1nc(N2CCOCC2)nc(N2CCOCC2)n1 | . | . | . | 9.0 | . | .
Fc1ccc(C(c2nnnn2Cc2ccco2)N2CCN(C3CCCCC3)CC2)cc1 (centres undefined) | . | . | . | . | / | /
O=C(NCc1ccccc1)c1ccccc1Nc1ccnc(Nc2ccc(N3CCOCC3)cc2)c1 | . | 37 | . | 11 | . | .
COc1cccc(CC2(CO)CCCN(Cc3cccc(OC)c3OC)C2)c1 (centres undefined) | . | . | . | 6.2 | . | .
c1ccc2c(CN3CCOCC3)cccc2c1 | . | . | . | . | / | /
SMILES | MITF primary | TEAD-YAP block | FBW7 act | GPR151 activ | GPR151 conf act | GPR119 counter
O=C(COc1ccc(Cl)cc1Cl)OCc1ccco1 | . | . | . | 6.5 | . | .
O=C1CCCN1CCCNc1nc(Nc2ccc(N3CCOCC3)cc2)nc2c1ncn2CCN1CCCC1=O | . | . | . | 11 | . | .
O=C(O)c1ccc(Nc2ccc(F)c(Cl)c2)c([N+](=O)[O-])c1 | . | . | . | . | / | /
COc1cc(Nc2nc(NCCCN3CCCC3=O)c3ncn(C(C)C)c3n2)cc(OC)c1OC | . | . | . | 13 | . | .
CN(C)c1ccc(CN2CCN(c3ncccn3)CC2)cc1 | . | . | . | . | / | /
CN(CC(=O)NC1CCCC1)c1nnc(N2CCCC2=O)s1 | . | . | . | 6.1 | . | .
O=C(NCc1ccccc1)C(Cc1ccc([N+](=O)[O-])cc1)N1C(=O)c2ccccc2C1=O (centres undefined) | . | . | . | . | / | /
Cc1c(C(=O)Nc2ccc(F)cc2)sc2nc(C)n(C)c(=O)c12 | . | . | . | . | / | /

Screening results (PubChem BioAssay)
